Laboratory results taken from publication PMC9574860, “Chemical Toolkit for PARK7: Potent, Selective, and High-Throughput” (Journal of Medicinal Chemistry, 2022).
About 400 (5.1%) of roughly 7,900 compounds showed an effect of 50% or more. Shown is part of a subset that was picked to be rich in strong results.

target: Parkinson's disease protein 7 (PARK7/DJ1) (human, UniProt Q99497); experiment: primary screen, percent inhibition; read as competition with a fluorescent probe by fluorescence polarization; higher = more effect of the substance; conditions: 100 µM
Outline: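 Covalent fragments at 100 μM final were incubated 2 h with 0.2 μM PARK7, then 20 nM probe JYQ-107 added for a further 2 h. Fluorescence polarization read at 480/520 nm; relative FP loss versus reference controls gave remaining enzyme activity.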

Chain of Parkinson's disease protein 7 (PARK7/DJ1) (Q99497 whole entry, looked up, the tested form may be a part): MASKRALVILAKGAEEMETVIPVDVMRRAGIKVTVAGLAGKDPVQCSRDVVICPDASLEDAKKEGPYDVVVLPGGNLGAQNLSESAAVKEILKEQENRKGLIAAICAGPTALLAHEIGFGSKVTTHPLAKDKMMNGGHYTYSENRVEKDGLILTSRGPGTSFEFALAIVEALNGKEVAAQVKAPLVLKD

| Structure (SMILES) | Inhibition % [%] |
| --- | --- |
| Cc1cnccc1NS(=O)(=O)c1ccc(S(=O)(=O)F)cc1 | 18.9 |
| CC(OS(C)(=O)=O)C(C)c1ccc2ccccc2n1.Cl (centres unmarked) | 24.3 |
| Cc1cccc2c(=O)[nH]c(C(Cl)=Cc3ccnn3C)nc12 | 6.42 |
| Cc1[nH]c(C#N)cc1C(=O)O | 6.7 |
| CN(c1ccccc1)S(=O)(=O)C=Cc1ccccc1 | 4.34 |
| C=CC(=O)NCC(=O)NC1(C)CCCCC1 | 13.6 |
| COC(=O)c1ccc(Cl)cc1S(=O)(=O)F | 96.1 |
| CC(C)c1nc(C#N)cs1 | 5.66 |
| Cc1cc(F)c(C(=O)CCl)cc1F | 5.49 |
| N#CC(=Cc1ccc(-c2nc3ccccc3s2)o1)C(=O)O | 3.06 |
| Nc1cc2ccccc2nc1S | 52 |
| CN(Cc1cnn(C)c1)C(=O)CCl.Cl | 20.6 |
| COc1ccc(N2CCN(C(=O)CCl)CC2)cc1 | 28.8 |
| N#Cc1ccc2cc(N)ccc2n1 | 101 |
| C=CC(=O)NCCc1noc(-c2ccccn2)n1 | 11 |
| O=C(O)CCc1ccc(S(=O)(=O)F)cc1 | 82.3 |
| Cc1c(NC(=O)CCl)cccc1[N+](=O)[O-] | 8.38 |
| O=C(CCl)Nc1ccc(N2CCCCC2)nc1 | 88.9 |

| Structure (SMILES) | Inhibition % [%] |
| --- | --- |
| Cc1cc(B2OC(C)(C)C(C)(C)O2)cc(N)n1 | 5.05 |
| N#Cc1nc(-c2ccco2)oc1N1CCN(C(=O)CCl)CC1 | 51.4 |
| C=CC(=O)NCCc1cncnc1 | 10.1 |
| O=C(CCl)c1ccc(O)cc1 | 86.7 |
| C=CC(=O)N1CCC(Oc2cccnc2N2CCCC2)C1 (centres unmarked) | 13.2 |
| N#Cc1ccc(C(=O)O)[nH]1 | 7.43 |
| N#Cc1ncccc1N1CCC=C(F)C1 | 20.1 |
| N#CC(=Cc1ccccc1)C(=O)Nc1nncs1 | 3.58 |
| Sc1ccc2ccccc2n1 | 14.2 |
| C=CC(=O)N1CC2(CCOCC2)C1C(C)C (centres unmarked) | 7.75 |
| O=C(CCl)N1CCN(c2ccc([N+](=O)[O-])cc2)CC1 | 7.53 |
| O=C(CCc1ccc(S(=O)(=O)F)cc1)N1CCCCC1 | 12.4 |
| CC1(C)OB(c2ccc(C(F)C(F)(F)F)cc2)OC1(C)C (centres unmarked) | 3.09 |
| O=c1ccc2cc(S(=O)(=O)OCC(F)(F)F)ccc2o1 | 6.17 |
| O=S(=O)(F)c1ccc(Nc2ccc(F)cc2)nc1 | 2.34 |
| C=CC(=O)N1CCN(CC(C)C)C(=O)C1C (centres unmarked) | 0.151 |
| O=C(CCl)c1ccc(N2CCOC2=O)cc1 | 24.5 |
